Only some compounds are listed: those with a hit (about 2.3% of all), similar ones and a draw of the others.
hiPSC survival – enhancers of human iPSC single-cell survival; hiPSC single-cell survival, ATPlite luminescence; 100% = ROCK inhibitor wells, 0% = DMSO; survival enhancement, % at 20 µM; actives 0.044% (n = 360,000); AID 602274; in the data active = survival enhancement above about 18%;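 note: cells exposed to compounds for 16 hours before the ATP read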
TWEAK Fn14 block – TWEAK-Fn14 signaling inhibition; TWEAK-stimulated Fn14 reporter cells, luciferase luminescence, 8 h; inhibition, % at 10 µM; actives 2% (n = 360,000); in the data active = inhibition above about 50%
LGR2 antag – inhibitors of bursicon-induced Drosophila LGR2 receptor cAMP signaling; HEK293 LGR2, CRE-luciferase, bursicon-stimulated, 4 h; inhibition, % at 9.99 µM; actives 0.35% (n = 380,000);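 active = drop in luminescence signal, shown as inhibition above about 50% in the replicate tests, limit read from the data, passing the limit was not always enough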;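 note: agonist challenge used bursicon conditioned medium at about half maximal strength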
KKLEB tox – CF airway cell cytotoxicity counter-screen; actives 0.36% (n = 360,000); KKLEB CF airway cells viability, ATPlite luminescence, overnight; active compounds read low; cells stimulated with P. aeruginosa culture filtrate; activity change (cytotoxicity), % at 5 µM;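 active = corrected activity change at or below -50% at 5 µM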
HIF-2a inh – HIF-2a inhibition | 786-0 RCC cells HIF-2a reporter, luciferase luminescence, overnight | inhibition, % at 18.8 µM | actives 0.72% (n = 360,000) | AID 624352;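 active = inhibition of the luminescence signal of 40% or more relative to plate controls, in a single-dose primary screen at 18.75 µM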
CF NFkB inh – blocks PAF-induced NF-kB reporter in cystic fibrosis cells. KKLEB NF-kB-GFP reporter, GFP fluorescence overnight. inhibition, % at 5 µM. actives 0.86% (n = 360,000). AID 588850;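 active = at least 50% inhibition at 5 µM, scaled per plate between neutral and stimulator controls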;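 note: PAF is a Pseudomonas aeruginosa culture filtrate used as stimulus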
CF NFkB conf – CF NF-kB inhibition confirmation, single concentration; actives 64% (n = 1,300); AID 602472; inhibition, % at 5 µM; KKLEB CF airway cells, PAF-induced NF-kB-GFP fluorescence, overnight; shares compounds with CF NFkB inh; in the data active = inhibition above about 40%;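 note: stimulus PAF is a Pseudomonas aeruginosa filtrate and not platelet activating factor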
Each line names hits and unclear results; the compound was inactive in the other large screens (follow-up assays come after a bar, where shown).

CN(C)CCCN(C(=O)CCSc1ccccc1)c1nc2cc3c(cc2s1)OCO3	CF NFkB inh 56 | CF NFkB conf 49
COc1ccc(-n2nnnc2S(=O)(=O)Cc2ccc(C(=O)O)cc2)cc1	CF NFkB inh 89 (no result: LGR2 antag) | CF NFkB conf 91
COc1ccc(S(=O)(=O)N(C)C[C@H]2OCCCC[C@H](C)Oc3ccc(NC(=O)Nc4cccc5ccccc45)cc3C(=O)N([C@@H](C)CO)C[C@H]2C)cc1	none (no result: hiPSC survival, TWEAK Fn14 block, KKLEB tox, HIF-2a inh, CF NFkB inh)
O=C(Cc1ccc(Br)cc1)Nc1ccc2[nH]ncc2c1	hiPSC survival 25, CF NFkB inh 53 | CF NFkB conf inactive
COC(=O)N1C(=O)[C@@](Cc2ccccc2)(c2ccccc2)N1C(=O)OC	CF NFkB inh 57 | CF NFkB conf 55
COc1cc(O)cc2cc3c(c(O)c12)C(=O)CC(C)(O)O3 (stereo not drawn)	CF NFkB inh 60 (no result: LGR2 antag) | CF NFkB conf 52
COc1ccc(S(=O)(=O)N(C)C[C@H]2Oc3ccc(NC(=O)C4CC4)cc3C(=O)N([C@@H](C)CO)C[C@H]2C)cc1	none (no result: hiPSC survival, TWEAK Fn14 block, KKLEB tox, HIF-2a inh, CF NFkB inh)
Cc1ccc(/C=C/C(=O)NN2CCN(C)CC2)cc1	none
CCOC(=O)c1sc(NC(=O)c2cccc(S(=O)(=O)N3CCc4ccccc43)c2)c(C#N)c1C	CF NFkB inh 61 | CF NFkB conf 66
CC(=O)Nc1ccc(-c2ccnc3c2CC(C(=O)NCc2ccco2)O3)cc1 (stereo not drawn)	CF NFkB inh 60 | CF NFkB conf 61
CNC(=O)C[C@@H]1CC[C@H]2[C@@H](COC[C@@H](O)CN2Cc2ccc(Cl)c(Cl)c2)O1	none (no result: hiPSC survival, TWEAK Fn14 block, KKLEB tox, HIF-2a inh, CF NFkB inh)
Cc1ccsc1C(=O)OCC(=O)NCCNC(=O)COC(=O)c1sccc1C	none
CCn1c(=N)n(CC(=O)c2ccc(Br)s2)c2ccccc21	none
Cn1cccc1C(=O)NC(=O)COC(=O)c1ccc(S(C)(=O)=O)c([N+](=O)[O-])c1	TWEAK Fn14 block 96, CF NFkB inh 67 (no result: LGR2 antag) | CF NFkB conf 59
C[C@@H]1CN([C@@H](C)CO)C(=O)c2cc(NC(=O)CCN3CCOCC3)ccc2O[C@@H]1CN(C)Cc1ccc2c(c1)OCO2	none (no result: hiPSC survival, TWEAK Fn14 block, KKLEB tox, HIF-2a inh, CF NFkB inh)
COc1cccc(S(=O)(=O)N(C)C[C@@H]2Oc3cc(C#CCC(C)C)ccc3S(=O)(=O)N([C@@H](C)CO)C[C@H]2C)c1	none (no result: hiPSC survival, TWEAK Fn14 block, KKLEB tox, HIF-2a inh, CF NFkB inh)
CCN(CC(=O)Nc1ccc(OC)cc1)C(=O)c1cc(-c2cccs2)nn1-c1ccccc1	CF NFkB inh 54 | CF NFkB conf 51
COc1ccc(COc2cc(-c3cccc(OC)c3)nc3ccc(NC(=O)c4cccnc4)cc23)cc1	CF NFkB inh 80 | CF NFkB conf 92
CC1CCN(CC2C(=O)O[C@@H]3C[C@@]4(C)CCC[C@H](C)C4=C[C@H]23)CC(C)(C)C1 (stereo partly drawn)	TWEAK Fn14 block 55, CF NFkB inh 84 | CF NFkB conf inactive
Cc1ccc(CCC(=O)Nc2ncc(Cc3cccc(Cl)c3Cl)s2)o1	CF NFkB inh 52 (no result: LGR2 antag) | CF NFkB conf 78
COc1ccc2c3c(n(C)c2c1)[C@H](CO)N(CC1CC1)CC31CN(Cc2nccs2)C1	none (no result: hiPSC survival, TWEAK Fn14 block, KKLEB tox, HIF-2a inh, CF NFkB inh)
Cc1ccc(NC(=O)c2cc(C(=O)c3cc(Cl)ccc3O)cn(-c3ccc(C)cc3)c2=O)cc1	CF NFkB inh 55 | CF NFkB conf 56
O=C(c1ccccc1)c1ccc(O)cc1O	none
O=C(NCCCSc1ccccc1)c1cc(Br)ccc1O	TWEAK Fn14 block 51, CF NFkB inh 55 | CF NFkB conf 79
Nc1nccc(-c2cc(-c3ccc(Cl)cc3Cl)no2)n1	TWEAK Fn14 block 78, LGR2 antag 60, CF NFkB inh 51 | CF NFkB conf inactive
C[C@H]1CN([C@@H](C)CO)S(=O)(=O)c2ccc(-c3ccc(C(=O)N(C)C)cc3)cc2O[C@H]1CN(C)C(=O)C1CCC1	none (no result: hiPSC survival, TWEAK Fn14 block, KKLEB tox, HIF-2a inh, CF NFkB inh)
CN(c1ncnc(N)c1[N+](=O)[O-])C1CCS(=O)(=O)C1 (stereo not drawn)	CF NFkB inh 51 | CF NFkB conf 61
CC[C@@H](C(=O)[C@@H](C)[C@@H](O)[C@H](C)[C@@H]1O[C@@H]([C@@H](CC)C(=O)O)CC[C@@H]1C)[C@H]1O[C@]2(C=C[C@@H](O)[C@]3(CC[C@@](C)([C@H]4CC[C@](O)(CC)[C@H](C)O4)O3)O2)[C@H](C)C[C@@H]1C	TWEAK Fn14 block 56, CF NFkB inh 69 (no result: LGR2 antag) | CF NFkB conf 105
CCN(CC)CCNC(=O)c1ccc(NC(=O)C2CCN(c3ncnc4sc(C)c(C)c34)CC2)cc1	CF NFkB inh 55 | CF NFkB conf 56
CC(=O)c1ccc(NC(=O)Nc2ccc([N+](=O)[O-])cc2)cc1	none
Cc1ccc(-c2cc(C(F)F)nc(S(C)(=O)=O)n2)cc1	CF NFkB inh 51 | CF NFkB conf inactive
Cc1ccc(/C=C/C(=O)O)cc1S(=O)(=O)NCCO	none
O=C(Nc1ccc(Oc2ccc(NC(=O)Nc3ccc([N+](=O)[O-])cc3)cc2)cc1)Nc1ccc([N+](=O)[O-])cc1	TWEAK Fn14 block 87, CF NFkB inh 52 | CF NFkB conf 61
Cc1cccc(C(=O)Nc2ccc(NC(=O)CN3CCOCC3)cc2)c1	none
CCCC(=O)Nc1ccc2c(c1)C(=O)N(C)[C@@H]1CC[C@@H](CC(=O)NCC(F)(F)F)O[C@H]1CO2	none (no result: hiPSC survival, TWEAK Fn14 block, KKLEB tox, HIF-2a inh, CF NFkB inh)
O=Nc1c(O)n(Cc2c(Cl)cccc2Cl)c2ccccc12	CF NFkB inh 56 | CF NFkB conf 67
CCN(C[C@H]1N[C@@](Cc2ccccc2)(C(=O)OC)[C@H]2C(=O)N(Cc3ccccc3)C(=O)[C@@H]12)C(=O)Nc1ccc(C(F)(F)F)cc1	TWEAK Fn14 block 84, CF NFkB inh 51 | CF NFkB conf inactive
CC(C)NC(=O)N(C)C[C@H]1OCCCC[C@@H](C)Oc2ccc(NS(=O)(=O)c3cn(C)cn3)cc2C(=O)N([C@H](C)CO)C[C@H]1C	none (no result: hiPSC survival, TWEAK Fn14 block, KKLEB tox, HIF-2a inh, CF NFkB inh)
O=S(=O)(NC(=NC1CCCCC1)c1ccccc1)c1ccccc1	none
O=C1NCCc2c1[nH]c1c(Cl)ccc(Cl)c21	CF NFkB inh 56 (no result: LGR2 antag) | CF NFkB conf 71
CCS(=O)(=O)Nc1ccc2c(c1)C(=O)N(C)C[C@H](OC)[C@H](C)CN(C(=O)COC)[C@H](C)CO2	none (no result: hiPSC survival, TWEAK Fn14 block, KKLEB tox, HIF-2a inh, CF NFkB inh)
CNc1ccc2ncc(-c3cccc(C(=O)N(C)C)c3)n2n1	TWEAK Fn14 block 87, CF NFkB inh 86 | CF NFkB conf 98
N#Cc1ccsc1NC(=O)c1cnccn1	none (no result: LGR2 antag)
COCC(=O)N(C)C[C@H]1Oc2cc(-c3ccc(C)cc3)ccc2S(=O)(=O)N([C@@H](C)CO)C[C@@H]1C	none (no result: hiPSC survival, TWEAK Fn14 block, KKLEB tox, HIF-2a inh, CF NFkB inh)
